Pf apPOL block – Pf-apPOL DNA polymerase inhibition; inhibition, % at 10 µM; 0.25% of 210,000 active; Recombinant Pf-apPOL, molecular beacon fluorescence, 1.5 h
mHTT-CaM PPI inh – disrupts binding of mutant huntingtin to calmodulin; P42858; AlphaScreen His-mHTT/GST-CaM binding, luminescence; inhibition, % at 15 µM; 3.6% of 190,000 active
Large screens that a line does not name were inactive; ! = a repeat was not active. Shown is part of a subset that was picked to be rich in hits. Cut-off read from the data, not from the text of the source: active = inhibition above about 50%; inactive = the rest.

O=S(=O)(c1ccc2nncn2c1)N(Cc1cccc(F)c1)c1cccc(F)c1	none
CCSC(OC(C)=O)C(OC(C)=O)C(OC(C)=O)C(OC(C)=O)C(COC(C)=O)OC(C)=O (stereo unspecified)	none (no result: mHTT-CaM PPI inh)
COc1cc(C=O)ccc1OCCCOc1ccc(Cl)c(C)c1	none
Cc1ccc(N2CCN(C(=O)c3cccc(Cl)c3)C(C)C2=O)c(C)c1 (stereo unspecified)	none
O=C(Nc1ccccc1C(=O)O)c1cccc(C(=O)Nc2ccccc2C(=O)O)c1	mHTT-CaM PPI inh 70
CCOC(=O)C(C#N)=CN=C(NN=Cc1ccc2c(c1)OCO2)SC	none (no result: mHTT-CaM PPI inh)
Oc1cccnc1N=Cc1cc(I)cc(I)c1O	mHTT-CaM PPI inh 90.0
CN(C)C(=O)c1nc(-c2ccccc2)nc2c1OCCO2	none
Cc1ccnc(NC(c2ccncc2)c2ccc3ccc(C)nc3c2O)c1 (stereo unspecified)	mHTT-CaM PPI inh 90
O=[N+]([O-])c1ccc(S(=O)(=O)N2CCN(c3ncccn3)CC2)cc1	Pf apPOL block 99
Cc1ccccc1CC(=O)Nc1cc(-c2cccnc2)no1	none
O=C1CSC2=NCN(c3ccc([N+](=O)[O-])cc3)CN12	none
Cc1cccc(CNC(=O)c2nn(C)c3c2CN(C(=O)Cc2cccs2)CC3)c1	mHTT-CaM PPI inh 69
Cc1ccccc1CNc1nc2ccncc2n(Cc2ccccc2)c1=O	none
Cc1cc(C)c(S(=O)(=O)NCCC2CCN(C(=O)c3ccccc3)CC2)cc1C	mHTT-CaM PPI inh 64
Cc1ccc(OCC(O)CN2CCN(c3ccc(F)cc3)CC2)cc1C (stereo unspecified)	none
CC1CCN(c2ncc3c(n2)CCN(Cc2ccc(Br)cc2)C3)CC1	mHTT-CaM PPI inh 53.5
COc1ccc(C(=O)O/N=C(\N)c2cccnc2)cc1OC	none
COc1ccc(-c2ccc(=O)n(Cc3nc(-c4ccccc4Br)no3)n2)cc1	none
C=CCOc1ccc(C=Nc2ccc(C(C)C)cc2)c(O)c1	none
Cn1cc(-c2ccncc2)cc1C(=O)NCc1cccc(C(F)(F)F)c1	none
CCOc1cccc(C2CC(c3ccccc3)=NC3(CCN(C(C)C)CC3)N2)c1O (stereo unspecified)	none
Cc1ccc(S(=O)(=O)N2CCC(=O)N([C@H](COCc3ccc(Cl)cc3Cl)Cc3ccccc3)CC2)cc1	none
O=S(=O)(NCCc1ccccc1)c1ccc2[nH]c3c(c2c1)CCCC3	mHTT-CaM PPI inh 95
O=C1C2C3c4ccccc4C(c4ccccc43)C2C(=O)N1CCOCc1ccccc1 (stereo unspecified)	none
Cc1c(C(=O)O)c2c(n1C)C(=O)c1ccc(Br)cc1-2	none
CN1CCN(C(=O)c2ccc(N3CCNC(c4ccccc4)C3)nc2)CC1 (stereo unspecified)	none
COc1ccc(N2C(=O)c3ccc(Oc4ccc(N)cc4)cc3C2=O)cc1OC	none
Cc1cc(C2(c3ccc(O)c(C)c3)C(=O)N(C)c3ccc(Br)cc32)ccc1O	mHTT-CaM PPI inh 87.2
CSc1ccc(Cl)c(C(=O)Nc2c(C)n(C)n(-c3ccccc3)c2=O)c1	Pf apPOL block 63
CC1(C)CC(=O)C2=C(C1)OC(N)=C(C#N)C21C(=O)Nc2ccc([N+](=O)[O-])cc21 (stereo unspecified)	none
CC(C)CCNC(=O)CCC(=O)N1CCCn2nc(-c3cccn3C)cc21	none
CN(Cc1ccccc1)C(=O)C1CC(=O)N(CCc2c[nH]c3ccc(Cl)cc23)C1 (stereo unspecified)	mHTT-CaM PPI inh 61.7
Clc1ccc(CSc2nnc3ccccn23)cc1Cl	none
CC1Oc2ccc(NC(=O)Cc3cccs3)cc2CN(C2CC2)C1=O (stereo unspecified)	none
COc1ccc(/C=C2/SC(=Nc3ccc(S(N)(=O)=O)cc3)NC2=O)cc1	none
CC(C)(C)[C@H]1CCC(=O)N([C@H](COc2ccccc2)Cc2ccccc2)CC1	mHTT-CaM PPI inh 63.7
c1ccc(-c2nc(-c3cccnc3)[nH]c2-c2ccccc2)cc1	none (no result: mHTT-CaM PPI inh)
Cc1ccccc1-n1[nH]c(C)c(C=Nc2ccc([N+](=O)[O-])cc2)c1=O	none
CCC(=O)N1CCc2sc(S(=O)(=O)Nc3ccccc3)cc2C1	none
O=c1cc(-c2ccccc2Cl)oc2ccc([N+](=O)[O-])c(O)c12	none
CC(=O)Nc1c(C(=O)c2ccc(F)cc2)oc2ccc(Cl)cc12	none
CC(C)C(Br)C(=O)Nc1ccc(Oc2ccccc2)cc1 (stereo unspecified)	none
N#Cc1c(-c2cccc(Cl)c2Cl)c(C#N)c2nc3ccccc3n2c1N	none
O=C1S/C(=C\c2cccc(F)c2)C(=O)N1CNc1ccccc1	none
Cc1cc(C)c2nc(C)cc(NC(=O)c3ccccn3)c2c1	none
COc1cc(C2CC(=O)Nc3n[nH]c(C)c32)ccc1OCc1cccc(Cl)c1 (stereo unspecified)	mHTT-CaM PPI inh 56
COc1cc(OC)c(OC)cc1CN1CCc2nc(Nc3ccc(F)cc3)ncc2C1	mHTT-CaM PPI inh 70
O=C(c1nnn(-c2ccccc2F)c1-c1ccccn1)N1CCN(c2ncccn2)CC1	none
COc1ccc(NC(=O)CC(C)C)cc1N1CCCC1=O	none
